The test concerns Plasmodium falciparum. The experiment in a line: GSK_TCMDC: Inhibition of Plasmodium falciparum Dd2 in whole red blood cells, using parasite LDH activity as an index of growth. Test compounds present at 2uM. Format: functional.
With `CC(C)c1ccc(CN2CCC(NC(=O)c3ccc(-c4cccc(F)c4)s3)CC2)cc1.O=C(O)C(F)(F)F`, the Inhibition (commonly the relative decrease from the control value, in per cent) was 12%. Then `C[C@@H](CC1CCCCC1)OC(=O)N[C@H]1CCN(C#N)C1`, with 83%.

In turn, `Cc1ccc2[nH]c(C)cc(=NN=Cc3ccccc3Cl)c2c1` returned an Inhibition of 62%.

As to `COc1ccc(-c2ccc(NC(=O)c3ccc(Cl)cc3)cc2)cc1CN1CCN(C)CC1.O=C(O)C(F)(F)F`, the Inhibition was found to be 23%. `O=C(NCC1CCC(CNCCCc2ccccc2)CC1)Nc1ccc(Cl)c(Cl)c1` (stereo not given): the Inhibition came to 2%. Turning to `O=C(Nc1ccc2c(c1)CCN2C1CCN(Cc2ccc(C(F)(F)F)cc2F)C1)c1ccco1` (stereo not given), the Inhibition is 94%. Then `O=C(Nc1ccc(Cn2nc(Cl)c(N3CCCNCC3)cc2=O)cc1)c1ccc(-c2ccccc2)cc1.O=C(O)C(F)(F)F`, with 35%; and `CCS(=O)(=O)c1ccc(OC)c(Nc2nccc(-c3c(-c4cccc(NC(=O)c5c(F)cccc5F)c4)nn4ncccc34)n2)c1`, with 88%. For `COc1ccc(Cl)cc1NC(=O)C(C)Nc1ccc(-c2ccccc2)cc1` (stereo not given) the value was 89%; for `CN1CCN(CC2(Nc3nccc(NCCc4cn(C)c5ccccc45)n3)CCCCC2)CC1`, 41%; for `Cc1cc2c(cc1C(F)(F)F)N(C(=O)Nc1cc(OCCN(C(C)C)C(C)C)cc(C(F)(F)F)c1)CC2.Cl`, 86%.

`CC(C)(C)NCc1cc(Nc2ccnc3cc(Cl)ccc23)ccc1F` yielded an Inhibition of 100%. For `Cc1ccc(-c2nc3cc(NC(=O)c4ccc([N+](=O)[O-])o4)ccc3o2)cc1Cl` the value was 97%; for `Cc1cccc2nc(-c3cccc(-c4ccc(NC(=O)CN5CCOCC5)cc4)c3)[nH]c12`, 12%; for `CC(=O)c1ccc2c(c1)C(NC(=O)c1cccc(Cl)c1Cl)C(CO)C(C)(C)O2` (stereo not given), 44%. In the case of `Br.CC1(C)NC(N)=NC(=N)N1OCCc1cccc2ccccc12`, the Inhibition came out at 97%. For `COc1ccccc1CNC(=O)CCn1c(=O)[nH]c2ccsc2c1=O` the value was 75%; for `O=C(Nc1cccnc1)c1cc(-c2cccnc2)nc2ccc(Br)cc12`, 60%; for `COc1ccc(Nc2ncc3c(-c4cccc(NC(=O)Cc5cccc(O)c5)c4)c[nH]c3n2)cc1OC`, 96%. For `COc1ccc(CNCCc2cccs2)cc1-c1ccc(S(=O)(=O)NCCN2CCCC2)s1.O=C(O)C(F)(F)F` the value was 21%; for `Cc1cccc(CNc2nc(C)cc(N[C@@H](CC(C)C)C(=O)NCCOc3ccccc3)n2)c1.O=C(O)C(F)(F)F`, 35%; for `Cc1ccc2[nH]c(-c3ccccc3)cc(=NN=Cc3cccnc3)c2c1`, 39%. Then `O=C(NC1CCCCC1)C1CCCN(C(=O)c2ccc(O)c(-c3ccc(Cl)c(Cl)c3)c2)C1` (stereo not given), with 42%; and `O=C(O)C(F)(F)F.O=[N+]([O-])c1cccc(CNC2CCN(Cc3ccc(Cl)c(Cl)c3)CC2)c1`, with 71%; and `COc1cc2c(cc1C(F)(F)F)N(C(=O)Nc1cc(OC(F)(F)F)cc(-c3cccnc3)c1)CC2`, with 49%.

Compound `Cc1cccc(-c2ccc(NC(=O)Nc3ccc4nccc(N5CCN(C)CC5)c4c3)cc2C)n1.Cl` came in with an Inhibition of 95%. Then `Cc1cc(-c2ccc(NC(=O)N3CCc4cc(Br)c(N5CCN(C)CC5)cc43)cc2)cc(C)n1`, with 4%; and `CCOc1cc(C=NNc2nc(C)cc(-n3nc(C)cc3C)n2)ccc1O`, with 52%. Take `CC(C)c1cccc(C(NC(=O)[C@H]2Cc3ccccc3CN2C(=O)c2cccc(N3CCOCC3)c2)C2CCCC2)c1` (stereo not given in full): the Inhibition was determined as 96%. In turn, `Cc1cccc2nc(-c3cccc(-c4cccc(NC(=O)c5cn(C)c(=O)n5C)c4)c3)[nH]c12` returned an Inhibition of 80%. Compound `CN(C)CCOc1cc(NC(=O)Nc2ccc(Cl)cc2C(F)(F)F)ccc1I` registered an Inhibition of 16%. As for `CC(C)CNCc1cccc(-c2cccc(CN(CCCN3CCN(C)CC3)C(=O)/C=C/c3ccccc3)c2)c1.O=C(O)C(F)(F)F`, the Inhibition turned out to be 88%.

On to `O=C(O)C(F)(F)F.O=S(=O)(/C=C/c1ccccc1)N(Cc1ccc(-c2ccc(CNCCOc3ccccc3)cc2)cc1)CC1CCCCN1` (stereo not given), for which the Inhibition is 95%.

`CCNc1cc(C)nc(Nc2ccc(NC(=O)c3ccco3)cc2)n1`: the Inhibition is 32%. Then `CC(C)(C)c1ccc(-c2cc(C(=O)N[C@@H](CO)C(=O)O)on2)cc1.CC(C)(C)c1ccc(-c2nocc2C(=O)N[C@@H](CO)C(=O)O)cc1`, with 0%. `COc1cccc(CNC(=O)c2cccc(-c3cccc(CN4CCC(N5CCCC5)CC4)c3)n2)c1.O=C(O)C(F)(F)F` gave an Inhibition of 76%. Then `Fc1ccc2[nH]c(-c3cccc(-c4cccc(CN5CCN(c6cnccn6)CC5)c4)c3)nc2c1.O=C(O)C(F)(F)F`, with 35%; and `CC(=O)Nc1cc(C(=O)Nc2cccc(-c3cccc(-c4nc5cccc(C)c5[nH]4)c3)c2)ccc1C`, with 62%; and `Cl.O=C(Nc1ccc(C(=O)OCC2CCCN3CCCCC23)cc1)c1ccc(Cl)c(Cl)c1` (stereo not given), with 37%.

In the case of `CS(=O)(=O)N1CC2(CCN(CCC(NC(=O)NCc3ccccc3Cl)c3ccc(Cl)c(Cl)c3)CC2)c2ccccc21` (stereo not given), the Inhibition worked out at 98%.
